# This is a sample that favours compounds with a hit; in the whole collection about 4.5% have one here.
# 697 NFkB inh – inhibitors of PMA/ionomycin-induced NF-kB reporter, 697 cells, primary screen, B-cell NF-kB inhibitor project, cell-based, luminescence, uHTS | 697 B-cell NF-kB luciferase reporter, 16 h | inhibition, % at 4 µM | 330,000 tested, 0.33% active; in the data active = inhibition above about 35%
# aSyn 5UTR inh – MLPCN primary screen, SNCA 5' untranslated region | alpha-synuclein 5'UTR reporter, inhibitor activity | inhibition, % (tested at 7.5 µM) | 300,000 tested, 0.82% active | AID 1813, 2009; in the data active = inhibition above about 60%; inconclusive = no clear call, values can overlap the other calls;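 note: H4 neuroglioblastoma cells stably carrying SNCA 5'UTR luciferase fusion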
# Jurkat NFkB inh – inhibitors of induced NF-kB luciferase reporter, primary screen, TCR NF-kB activation inhibitor project, cell-based, luminescence, uHTS. Jurkat, PMA/ionomycin-induced NF-kB luciferase reporter. inhibition, % at 4 µM. 330,000 tested, 0.53% active; in the data active = inhibition above about 50%
# CSC inhib – cancer stem cell viability inhibitors, primary screen, luminescence; cancer stem cell-like cells viability; inhibition, % at 7.5 µM; 300,000 tested, 1.1% active; AID 2717, 2010; in the data active = inhibition above about 75%; inconclusive = no clear call, values can overlap the other calls; tested in HMLE shEcad cells
# Gli-Sufu block – Gli-Sufu pathway antagonists, primary screen, luciferase luminescence, Sufu-KO-LIGHT cells, uHTS; Sufu-KO-LIGHT fibroblasts, Gli luciferase reporter luminescence; inhibition, % at 5 µM; 340,000 tested, 0.74% active;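 active = inhibition above about 55%, limit read from the data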
# Mdm2 MdmX PPI – inhibitors of human Mdm2-MdmX association, primary screen, cell-based, luminescence, split luciferase, SaOS-2, uHTS; Protein Mdm4 (Homo sapiens) + E3 ubiquitin-protein ligase Mdm2 (Homo sapiens), …; SaOS-2 split-luciferase Mdm2/MdmX complementation; inhibition, % at 8 µM; 330,000 tested, 3% active; AID 485346, 2010;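 active = inhibition of at least 50% at 8 µM in the primary screen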
# Mdm2-MdmX conf – Mdm2-MdmX complex disruptors, retested hits, confirmation, luminescence, single concentration. shares compounds with Mdm2 MdmX PPI. Mdm2-MdmX binding, luminescent assay. inhibition, % at 8 µM. 10,000 tested, 55% active. AID 489028, 2010; in the data active = inhibition above about 40%
# FLuc counter – full-length luciferase signal inhibition, confirmation, counter-screen for Mdm2/MdmX interaction inhibitor project, cell-based, single concentration, SaOS-2; shares compounds with Mdm2 MdmX PPI; SaOS-2 full-length luciferase counterscreen, luminescence; inhibition, % at 8 µM; 6,200 tested, 77% active;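 active = mean inhibition at 8 µM reaching about 37%, which flags the compound as non-specific, limit read from the data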;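 note: p53-null SaOS-2 cells with luciferase driven by a doxycycline-inducible promoter; compound on cells about two nights before reading with doxycycline added after day one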
# Hits are given with their value; n = inactive; u = inconclusive; x = not tested or not shown.
SMILES,697 NFkB inh,aSyn 5UTR inh,Jurkat NFkB inh,CSC inhib,Gli-Sufu block,Mdm2 MdmX PPI,Mdm2-MdmX conf,others
COc1cc(CC(=O)OCC(=O)c2ccc[nH]2)cc(OC)c1OC,n,x,n,n,n,n,x,
O=C(Nc1ccc2c(c1)CCC2)C1CCN(c2c3c(nc4ncnn24)CCC3)CC1,n,n,n,x,n,n,x,
COC(=O)c1c(-c2ccc3ccccc3c2)csc1NC(=O)Cc1ccc(OC)c(OC)c1,n,n,n,n,n,55.3,54.0,FLuc counter=57.2
COc1ccc(C(=O)/C=C/C(=O)N(CC(=O)NC2CCCCC2)CC2CCCO2)c(O)c1 (stereo not drawn),n,73,n,n,n,60,n,
CN(C)CCOc1ncnc2c1oc1ccccc12,n,n,n,n,n,n,x,
CC(=O)c1cccc(N(CC(=O)O)S(C)(=O)=O)c1,n,n,n,n,n,n,x,
Cc1cccc(C(=O)Nc2sc(C)c(-c3ccccc3)c2C#N)c1,n,n,n,n,n,n,x,
Cc1ccc(S(=O)(=O)N2CCOCC2)cc1C(=O)N1CCN(S(=O)(=O)c2ccccc2F)CC1,x,x,x,x,n,x,x,
Cc1ccc(C)c(N2N=C(C(=O)Nc3cccnc3)CCC2=O)c1,n,x,n,x,n,n,x,
COc1ccccc1-n1ccnc(SCC(=O)NCCc2ccccc2)c1=O,n,n,n,n,n,n,x,
CCOc1cc(/C=C2/C(=O)ON=C2C)ccc1O,n,n,n,n,n,n,x,
Cc1nnsc1C(=O)N/N=C/c1ccc2ccccc2c1O,n,120,n,78,86,63,75,FLuc counter=n
CCOc1ccc(OCC(O)CNC2CCN(Cc3ccccc3)CC2)cc1 (stereo not drawn),n,n,n,n,n,n,x,
CC1CCN(c2c([N+](=O)[O-])c(=O)oc3ccccc23)CC1,n,n,n,n,n,n,x,
CCc1ccc(N(C(=O)c2snc(C(N)=O)c2N)C(C(=O)NCC2CCCO2)c2ccco2)cc1 (stereo not drawn),n,n,n,n,n,n,x,
CC(C)C[C@@]12C(=O)N(c3ccc(Br)cc3)C(=O)N1[C@H](c1ccc(Br)cc1)[C@@H]1C(=O)N(C(C)(C)C)C(=O)[C@@H]12,n,n,n,n,n,60,70,FLuc counter=52
O=C(CCl)N(C/C=C/c1ccccc1)c1ccc2c(c1)OCCO2,n,n,n,n,n,79,67,FLuc counter=n
COc1ccc(CN(CC2CCC(C(=O)O)CC2)C(=S)Nc2cccc(C)c2)cc1 (stereo not drawn),n,n,n,n,n,n,x,
Cc1cccc(-c2nnn3c2nc(NCCc2ccc(S(N)(=O)=O)cc2)c2ccccc23)c1,n,n,n,n,n,67,50,FLuc counter=74
COC(=O)c1ccc2c(c1)sc(=NC(=O)CCS(=O)(=O)c1ccccc1)n2C,n,n,n,n,n,51.0,44.5,FLuc counter=77.2
N=C1C=CC=C2C1=NC1(CCCCC1)N2O,n,n,n,n,n,n,x,
COc1ccc(C(=O)C(=NNc2ccccc2)c2ccc(OC)cc2)cc1,x,x,x,x,n,x,x,
COc1ccc2cc3cc(C(=O)Nc4ccc5c(c4)OCCO5)oc3nc2c1,n,n,n,n,n,n,x,
COc1ccc(N/C=C\C(=O)c2ccc3ccccc3c2)cc1,n,n,n,n,n,n,x,
Cc1ccc(/C=N/NC(=O)Cc2ccc(Cl)cc2)c(O)c1,n,66.4,n,n,n,60.4,53.8,FLuc counter=42.2
